Laboratory results from the supplement of paper PMC11732987, “Enantioselective OTUD7B fragment discovery through chemoproteomics screening and high-throughput optimisation” (Communications Chemistry, 2025).

What was measured:
Test in all cases: log2 ratio of Biotin-Ahx-Ub-VS probe labelling (fragment/DMSO); higher = less target engagement (more negative = stronger competition), active = hit call of the paper (q ≤ 0.05, log2 ratio ≤ -1)
Conditions in all cases: compound concentration: 200 uM; treatment time: 3 h
USP42 = target: T1, USP42 (UniProt Q9H9J4)
T1 sequence (whole entry): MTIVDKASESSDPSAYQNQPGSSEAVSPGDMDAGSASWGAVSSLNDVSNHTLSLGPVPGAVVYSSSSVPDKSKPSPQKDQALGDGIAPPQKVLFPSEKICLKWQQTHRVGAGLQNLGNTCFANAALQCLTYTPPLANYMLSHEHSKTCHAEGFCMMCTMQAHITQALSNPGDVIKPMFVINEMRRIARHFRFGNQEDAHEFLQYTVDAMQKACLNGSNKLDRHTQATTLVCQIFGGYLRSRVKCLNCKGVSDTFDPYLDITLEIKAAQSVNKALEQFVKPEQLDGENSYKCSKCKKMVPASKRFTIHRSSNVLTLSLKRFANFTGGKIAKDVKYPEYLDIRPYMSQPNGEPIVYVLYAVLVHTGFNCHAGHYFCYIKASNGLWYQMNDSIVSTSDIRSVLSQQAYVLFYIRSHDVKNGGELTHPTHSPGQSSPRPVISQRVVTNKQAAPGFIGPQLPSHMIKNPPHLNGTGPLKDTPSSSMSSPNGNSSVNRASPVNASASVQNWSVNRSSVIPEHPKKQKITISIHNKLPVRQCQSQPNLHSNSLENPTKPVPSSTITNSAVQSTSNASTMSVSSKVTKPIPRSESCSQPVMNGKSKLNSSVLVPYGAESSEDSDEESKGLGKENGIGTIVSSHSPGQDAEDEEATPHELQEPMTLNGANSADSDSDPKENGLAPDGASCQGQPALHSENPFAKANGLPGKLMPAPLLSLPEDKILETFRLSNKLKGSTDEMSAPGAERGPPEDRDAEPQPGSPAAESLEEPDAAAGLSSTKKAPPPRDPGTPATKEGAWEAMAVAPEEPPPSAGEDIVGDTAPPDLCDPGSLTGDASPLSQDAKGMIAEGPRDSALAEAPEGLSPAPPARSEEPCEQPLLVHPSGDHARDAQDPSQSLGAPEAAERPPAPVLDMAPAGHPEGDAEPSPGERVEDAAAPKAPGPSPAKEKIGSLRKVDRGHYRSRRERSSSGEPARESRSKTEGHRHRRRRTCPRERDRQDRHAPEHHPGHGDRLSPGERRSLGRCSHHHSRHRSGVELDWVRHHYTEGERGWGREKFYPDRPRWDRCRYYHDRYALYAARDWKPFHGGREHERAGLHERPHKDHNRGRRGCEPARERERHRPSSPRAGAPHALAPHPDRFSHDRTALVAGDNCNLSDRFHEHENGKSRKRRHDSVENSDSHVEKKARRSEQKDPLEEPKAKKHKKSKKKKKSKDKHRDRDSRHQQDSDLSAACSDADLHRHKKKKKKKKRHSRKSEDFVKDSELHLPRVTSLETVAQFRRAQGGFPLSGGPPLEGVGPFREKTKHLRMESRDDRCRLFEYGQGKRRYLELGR
Outline: (§1)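 Fragment (200 µM) or vehicle was incubated for 3 h with triplicate HEK293T lysate samples of 495 µg, which were then treated with Biotin-Ahx-Ub-VS at 0.5 µM final for 1 h. Labelled DUBs were enriched on NeutrAvidin, digested with LysC and trypsin, and analysed by diaPASEF LC-MS/MS. Values are average log2 fragment/vehicle ratios from an unpaired t-test on global-median-normalised Spectronaut label-free quantities, using proteins with ≥2 unique peptides.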

USP46 = USP46 (UniProt P62068)
USP46, sequence (P62068 whole entry): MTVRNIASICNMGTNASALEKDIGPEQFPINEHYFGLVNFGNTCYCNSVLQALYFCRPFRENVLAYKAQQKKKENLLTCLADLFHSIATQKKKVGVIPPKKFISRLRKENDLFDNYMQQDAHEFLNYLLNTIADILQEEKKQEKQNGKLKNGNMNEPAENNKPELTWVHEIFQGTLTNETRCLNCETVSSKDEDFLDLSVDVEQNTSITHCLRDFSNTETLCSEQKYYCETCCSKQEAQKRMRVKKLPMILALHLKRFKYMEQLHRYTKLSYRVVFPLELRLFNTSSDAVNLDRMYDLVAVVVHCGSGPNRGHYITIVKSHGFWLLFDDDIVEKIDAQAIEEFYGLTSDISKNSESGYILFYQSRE
Outline: as §1

USP47 = target: T2, USP47 (UniProt Q96K76)
T2 sequence (whole entry): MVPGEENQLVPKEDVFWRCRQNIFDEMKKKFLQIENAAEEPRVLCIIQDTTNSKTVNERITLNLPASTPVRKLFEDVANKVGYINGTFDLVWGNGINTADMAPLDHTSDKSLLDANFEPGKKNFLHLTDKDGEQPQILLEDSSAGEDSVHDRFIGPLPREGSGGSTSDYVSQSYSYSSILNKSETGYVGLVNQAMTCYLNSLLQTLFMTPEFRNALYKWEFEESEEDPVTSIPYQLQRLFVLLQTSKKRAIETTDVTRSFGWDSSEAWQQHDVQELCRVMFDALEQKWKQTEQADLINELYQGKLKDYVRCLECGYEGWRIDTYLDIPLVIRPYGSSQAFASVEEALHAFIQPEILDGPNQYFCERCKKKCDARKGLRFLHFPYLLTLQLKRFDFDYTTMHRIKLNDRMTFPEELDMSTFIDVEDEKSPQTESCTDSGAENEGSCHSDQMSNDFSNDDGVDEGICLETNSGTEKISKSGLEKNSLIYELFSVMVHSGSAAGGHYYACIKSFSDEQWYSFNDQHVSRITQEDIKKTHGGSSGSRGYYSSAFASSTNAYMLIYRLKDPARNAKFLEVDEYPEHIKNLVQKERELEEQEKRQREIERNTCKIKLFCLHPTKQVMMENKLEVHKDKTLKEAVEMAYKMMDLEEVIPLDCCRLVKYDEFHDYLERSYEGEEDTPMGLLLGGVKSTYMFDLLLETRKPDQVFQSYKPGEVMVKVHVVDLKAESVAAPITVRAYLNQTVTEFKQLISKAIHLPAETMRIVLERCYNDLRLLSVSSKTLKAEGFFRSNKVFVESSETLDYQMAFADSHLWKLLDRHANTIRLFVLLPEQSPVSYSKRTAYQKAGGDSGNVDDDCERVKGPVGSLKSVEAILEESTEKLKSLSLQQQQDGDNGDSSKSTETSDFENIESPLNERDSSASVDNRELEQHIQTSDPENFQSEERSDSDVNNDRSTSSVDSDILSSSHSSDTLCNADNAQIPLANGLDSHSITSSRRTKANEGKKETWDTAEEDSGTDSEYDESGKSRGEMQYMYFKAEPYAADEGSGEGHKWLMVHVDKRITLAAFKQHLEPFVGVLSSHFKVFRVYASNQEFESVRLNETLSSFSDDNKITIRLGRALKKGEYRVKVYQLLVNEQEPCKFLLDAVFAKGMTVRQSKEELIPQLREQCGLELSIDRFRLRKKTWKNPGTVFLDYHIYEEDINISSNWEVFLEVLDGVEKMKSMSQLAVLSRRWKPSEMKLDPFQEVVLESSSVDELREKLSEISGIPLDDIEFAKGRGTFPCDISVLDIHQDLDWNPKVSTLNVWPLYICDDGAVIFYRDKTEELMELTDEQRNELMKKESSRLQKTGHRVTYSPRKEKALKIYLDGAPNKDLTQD
Outline: as §1

USP48 = target: T3, USP48 (UniProt Q86UV5)
T3 sequence (whole entry): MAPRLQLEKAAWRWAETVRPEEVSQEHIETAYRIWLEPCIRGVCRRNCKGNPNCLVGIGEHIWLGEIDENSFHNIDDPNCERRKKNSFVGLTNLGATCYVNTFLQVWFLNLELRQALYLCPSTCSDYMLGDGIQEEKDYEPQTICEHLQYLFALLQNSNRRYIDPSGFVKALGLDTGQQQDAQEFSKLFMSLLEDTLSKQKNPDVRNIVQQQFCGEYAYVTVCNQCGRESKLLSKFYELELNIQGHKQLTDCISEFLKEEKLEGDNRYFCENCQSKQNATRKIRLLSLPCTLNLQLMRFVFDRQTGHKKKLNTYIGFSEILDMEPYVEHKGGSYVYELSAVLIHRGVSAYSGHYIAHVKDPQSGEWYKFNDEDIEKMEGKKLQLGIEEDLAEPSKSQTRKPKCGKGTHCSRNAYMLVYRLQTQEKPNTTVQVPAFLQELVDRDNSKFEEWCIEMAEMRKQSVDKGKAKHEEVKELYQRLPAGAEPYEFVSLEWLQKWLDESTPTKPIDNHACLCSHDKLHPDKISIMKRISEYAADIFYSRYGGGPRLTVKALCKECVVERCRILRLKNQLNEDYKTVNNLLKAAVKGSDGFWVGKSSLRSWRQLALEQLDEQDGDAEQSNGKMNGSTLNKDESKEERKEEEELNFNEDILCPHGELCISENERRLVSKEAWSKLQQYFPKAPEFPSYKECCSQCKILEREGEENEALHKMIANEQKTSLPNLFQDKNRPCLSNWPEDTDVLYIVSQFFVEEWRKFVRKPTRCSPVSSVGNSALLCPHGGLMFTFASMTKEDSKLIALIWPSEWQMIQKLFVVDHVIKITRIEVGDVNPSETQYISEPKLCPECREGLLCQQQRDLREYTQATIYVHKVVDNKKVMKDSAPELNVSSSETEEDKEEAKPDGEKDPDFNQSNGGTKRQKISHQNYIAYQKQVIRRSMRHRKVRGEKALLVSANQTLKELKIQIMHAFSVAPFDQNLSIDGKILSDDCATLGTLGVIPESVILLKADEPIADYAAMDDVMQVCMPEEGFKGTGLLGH
Outline: as §1

USP5 = target: T4, USP5 (UniProt P45974)
T4 sequence (whole entry): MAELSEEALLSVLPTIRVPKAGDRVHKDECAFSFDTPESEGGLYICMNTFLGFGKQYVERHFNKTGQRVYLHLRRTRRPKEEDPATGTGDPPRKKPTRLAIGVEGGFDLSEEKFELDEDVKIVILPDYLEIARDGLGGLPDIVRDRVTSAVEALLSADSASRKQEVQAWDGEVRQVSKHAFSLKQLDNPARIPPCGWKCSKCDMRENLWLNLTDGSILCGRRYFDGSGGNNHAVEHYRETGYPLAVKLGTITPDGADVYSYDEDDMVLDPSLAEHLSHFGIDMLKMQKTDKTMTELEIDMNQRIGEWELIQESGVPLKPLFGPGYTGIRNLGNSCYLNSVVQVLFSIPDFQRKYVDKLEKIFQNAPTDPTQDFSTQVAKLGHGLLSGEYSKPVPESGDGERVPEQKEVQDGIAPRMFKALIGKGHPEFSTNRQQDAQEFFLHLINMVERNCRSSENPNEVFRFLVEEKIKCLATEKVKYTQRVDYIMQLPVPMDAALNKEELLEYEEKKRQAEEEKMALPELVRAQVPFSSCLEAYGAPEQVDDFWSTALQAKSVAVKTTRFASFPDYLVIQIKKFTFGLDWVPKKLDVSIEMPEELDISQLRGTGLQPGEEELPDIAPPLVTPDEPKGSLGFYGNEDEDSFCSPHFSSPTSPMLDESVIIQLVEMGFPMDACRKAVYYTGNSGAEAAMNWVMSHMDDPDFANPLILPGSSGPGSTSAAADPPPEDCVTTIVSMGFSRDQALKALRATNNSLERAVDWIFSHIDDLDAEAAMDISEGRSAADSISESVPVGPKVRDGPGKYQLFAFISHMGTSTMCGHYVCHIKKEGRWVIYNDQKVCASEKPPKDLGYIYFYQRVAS
Outline: as §1

USP54 = USP54 (UniProt Q70EL1)
Outline: as §1

USP7 = USP7 (UniProt Q93009)
USP7, sequence (Q93009 whole entry, looked up): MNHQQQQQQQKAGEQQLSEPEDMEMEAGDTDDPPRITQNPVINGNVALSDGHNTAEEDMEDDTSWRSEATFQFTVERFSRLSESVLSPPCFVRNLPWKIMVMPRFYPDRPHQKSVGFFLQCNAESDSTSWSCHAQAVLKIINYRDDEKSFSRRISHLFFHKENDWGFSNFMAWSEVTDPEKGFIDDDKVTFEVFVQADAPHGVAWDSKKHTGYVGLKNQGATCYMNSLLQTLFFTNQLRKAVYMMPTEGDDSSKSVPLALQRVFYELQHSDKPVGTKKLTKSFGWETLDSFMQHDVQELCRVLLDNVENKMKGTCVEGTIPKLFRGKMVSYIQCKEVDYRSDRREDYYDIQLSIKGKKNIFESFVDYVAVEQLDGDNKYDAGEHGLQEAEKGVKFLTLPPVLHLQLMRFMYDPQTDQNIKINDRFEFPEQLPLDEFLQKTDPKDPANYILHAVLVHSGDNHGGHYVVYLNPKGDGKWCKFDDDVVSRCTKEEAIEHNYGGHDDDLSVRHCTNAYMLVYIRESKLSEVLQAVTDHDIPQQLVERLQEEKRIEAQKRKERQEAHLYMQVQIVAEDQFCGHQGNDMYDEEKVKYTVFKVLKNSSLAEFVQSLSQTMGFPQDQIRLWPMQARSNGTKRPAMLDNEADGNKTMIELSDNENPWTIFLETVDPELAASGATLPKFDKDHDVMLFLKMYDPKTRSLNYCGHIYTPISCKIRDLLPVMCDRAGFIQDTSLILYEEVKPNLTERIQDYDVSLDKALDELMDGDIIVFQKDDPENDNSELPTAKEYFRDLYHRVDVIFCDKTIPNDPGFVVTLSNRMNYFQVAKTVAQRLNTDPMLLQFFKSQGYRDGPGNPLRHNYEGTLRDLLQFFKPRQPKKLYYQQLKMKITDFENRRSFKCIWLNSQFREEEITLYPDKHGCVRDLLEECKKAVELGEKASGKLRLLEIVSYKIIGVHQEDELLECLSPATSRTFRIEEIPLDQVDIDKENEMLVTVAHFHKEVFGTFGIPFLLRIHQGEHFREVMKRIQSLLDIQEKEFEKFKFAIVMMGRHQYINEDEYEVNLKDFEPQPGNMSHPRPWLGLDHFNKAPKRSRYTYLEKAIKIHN
Outline: as §1

USP8 = target: T5, USP8 (UniProt P40818)
T5 sequence (whole entry): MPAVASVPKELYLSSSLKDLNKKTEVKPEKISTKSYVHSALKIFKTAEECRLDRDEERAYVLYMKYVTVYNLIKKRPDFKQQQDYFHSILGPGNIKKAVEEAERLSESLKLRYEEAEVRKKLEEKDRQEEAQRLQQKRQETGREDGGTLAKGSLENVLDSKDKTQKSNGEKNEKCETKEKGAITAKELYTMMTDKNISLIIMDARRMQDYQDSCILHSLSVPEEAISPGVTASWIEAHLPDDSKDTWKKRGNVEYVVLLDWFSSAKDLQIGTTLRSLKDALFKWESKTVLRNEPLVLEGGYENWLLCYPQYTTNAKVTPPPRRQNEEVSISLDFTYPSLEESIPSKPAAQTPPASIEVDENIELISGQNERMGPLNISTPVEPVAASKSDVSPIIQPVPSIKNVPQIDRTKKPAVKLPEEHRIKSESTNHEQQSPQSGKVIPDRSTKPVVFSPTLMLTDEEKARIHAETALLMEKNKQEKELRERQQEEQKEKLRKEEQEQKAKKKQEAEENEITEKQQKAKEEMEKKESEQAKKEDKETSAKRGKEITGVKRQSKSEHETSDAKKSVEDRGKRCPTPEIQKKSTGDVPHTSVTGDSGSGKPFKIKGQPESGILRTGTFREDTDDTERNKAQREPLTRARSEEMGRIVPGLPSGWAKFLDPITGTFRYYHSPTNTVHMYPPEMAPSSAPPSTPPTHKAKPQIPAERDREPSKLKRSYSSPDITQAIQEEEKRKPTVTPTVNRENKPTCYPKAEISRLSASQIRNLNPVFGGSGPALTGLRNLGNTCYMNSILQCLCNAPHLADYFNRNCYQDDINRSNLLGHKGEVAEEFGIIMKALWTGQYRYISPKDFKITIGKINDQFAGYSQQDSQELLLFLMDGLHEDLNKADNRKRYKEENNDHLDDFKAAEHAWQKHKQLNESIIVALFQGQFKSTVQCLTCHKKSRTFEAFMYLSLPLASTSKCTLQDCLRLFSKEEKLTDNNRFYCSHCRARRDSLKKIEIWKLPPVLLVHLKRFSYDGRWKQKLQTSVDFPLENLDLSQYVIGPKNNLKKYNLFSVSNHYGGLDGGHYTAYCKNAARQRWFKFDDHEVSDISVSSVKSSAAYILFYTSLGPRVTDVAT
Outline: as §1

USP9X = USP9X (UniProt Q93008)
USP9X, sequence (Q93008 whole entry): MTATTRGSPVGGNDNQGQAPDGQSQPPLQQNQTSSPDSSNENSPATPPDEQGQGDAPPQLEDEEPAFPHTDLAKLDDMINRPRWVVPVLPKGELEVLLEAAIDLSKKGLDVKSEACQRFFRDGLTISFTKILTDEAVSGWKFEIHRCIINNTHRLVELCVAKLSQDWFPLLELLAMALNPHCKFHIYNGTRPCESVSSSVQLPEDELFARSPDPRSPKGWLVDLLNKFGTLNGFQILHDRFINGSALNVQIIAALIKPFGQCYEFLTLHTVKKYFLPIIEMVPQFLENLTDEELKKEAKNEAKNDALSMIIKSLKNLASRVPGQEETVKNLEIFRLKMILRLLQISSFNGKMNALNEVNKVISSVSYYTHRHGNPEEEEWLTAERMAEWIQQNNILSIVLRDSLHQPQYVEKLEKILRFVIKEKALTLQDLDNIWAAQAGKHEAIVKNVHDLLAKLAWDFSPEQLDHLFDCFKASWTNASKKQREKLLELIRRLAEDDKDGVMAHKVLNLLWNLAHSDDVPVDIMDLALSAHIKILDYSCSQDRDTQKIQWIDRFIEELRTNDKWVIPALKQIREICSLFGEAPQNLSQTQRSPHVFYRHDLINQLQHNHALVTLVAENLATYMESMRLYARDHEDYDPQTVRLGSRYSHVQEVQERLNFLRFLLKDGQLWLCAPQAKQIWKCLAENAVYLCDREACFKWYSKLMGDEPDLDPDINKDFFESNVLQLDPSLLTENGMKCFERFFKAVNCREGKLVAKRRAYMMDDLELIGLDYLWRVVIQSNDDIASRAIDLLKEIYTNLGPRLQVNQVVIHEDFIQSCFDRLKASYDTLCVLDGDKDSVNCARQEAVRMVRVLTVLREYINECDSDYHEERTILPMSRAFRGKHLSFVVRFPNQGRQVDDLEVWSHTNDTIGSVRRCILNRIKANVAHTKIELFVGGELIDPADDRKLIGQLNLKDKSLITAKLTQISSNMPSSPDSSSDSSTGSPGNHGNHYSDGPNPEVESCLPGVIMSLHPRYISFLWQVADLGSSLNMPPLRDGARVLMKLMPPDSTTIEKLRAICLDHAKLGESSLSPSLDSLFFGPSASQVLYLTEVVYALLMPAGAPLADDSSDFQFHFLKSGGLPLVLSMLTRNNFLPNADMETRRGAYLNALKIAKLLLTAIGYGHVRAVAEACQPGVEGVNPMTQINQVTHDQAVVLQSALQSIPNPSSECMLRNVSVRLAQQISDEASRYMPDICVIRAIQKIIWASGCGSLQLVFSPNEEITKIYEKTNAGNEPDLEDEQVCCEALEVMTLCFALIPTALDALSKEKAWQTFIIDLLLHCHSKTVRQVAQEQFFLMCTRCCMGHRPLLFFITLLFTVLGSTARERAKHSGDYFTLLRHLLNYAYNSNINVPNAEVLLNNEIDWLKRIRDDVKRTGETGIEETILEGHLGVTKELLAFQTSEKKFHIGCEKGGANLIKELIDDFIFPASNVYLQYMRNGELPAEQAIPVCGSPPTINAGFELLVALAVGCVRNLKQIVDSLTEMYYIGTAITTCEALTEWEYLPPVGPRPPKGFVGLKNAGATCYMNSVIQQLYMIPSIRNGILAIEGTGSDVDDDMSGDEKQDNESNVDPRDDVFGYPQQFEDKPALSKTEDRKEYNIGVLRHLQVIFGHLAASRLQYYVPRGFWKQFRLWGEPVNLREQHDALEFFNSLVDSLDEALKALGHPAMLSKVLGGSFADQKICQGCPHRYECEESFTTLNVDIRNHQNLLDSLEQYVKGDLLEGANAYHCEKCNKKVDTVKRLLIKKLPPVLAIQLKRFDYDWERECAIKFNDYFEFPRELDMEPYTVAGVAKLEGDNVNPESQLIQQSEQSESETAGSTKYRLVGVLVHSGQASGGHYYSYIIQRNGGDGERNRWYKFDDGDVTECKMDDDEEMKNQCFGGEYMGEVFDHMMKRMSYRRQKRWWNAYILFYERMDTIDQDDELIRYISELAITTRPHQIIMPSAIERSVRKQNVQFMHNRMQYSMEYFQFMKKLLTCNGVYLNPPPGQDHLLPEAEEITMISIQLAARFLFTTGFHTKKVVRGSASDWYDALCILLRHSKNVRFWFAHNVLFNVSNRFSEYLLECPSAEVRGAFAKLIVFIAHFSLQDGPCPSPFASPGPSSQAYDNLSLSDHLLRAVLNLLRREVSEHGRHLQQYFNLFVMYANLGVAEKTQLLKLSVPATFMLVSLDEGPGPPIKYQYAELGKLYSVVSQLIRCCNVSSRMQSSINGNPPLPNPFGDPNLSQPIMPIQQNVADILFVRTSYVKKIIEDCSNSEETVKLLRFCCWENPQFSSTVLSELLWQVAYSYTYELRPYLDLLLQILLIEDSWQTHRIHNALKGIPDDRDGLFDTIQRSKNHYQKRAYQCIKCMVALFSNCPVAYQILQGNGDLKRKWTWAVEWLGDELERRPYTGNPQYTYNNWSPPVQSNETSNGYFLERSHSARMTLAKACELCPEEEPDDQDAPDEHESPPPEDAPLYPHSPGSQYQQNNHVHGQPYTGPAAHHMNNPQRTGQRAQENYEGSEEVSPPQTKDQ
Outline: as §1

UniProt O00487 = target: UniProt O00487
UniProt O00487, sequence (O00487 whole entry): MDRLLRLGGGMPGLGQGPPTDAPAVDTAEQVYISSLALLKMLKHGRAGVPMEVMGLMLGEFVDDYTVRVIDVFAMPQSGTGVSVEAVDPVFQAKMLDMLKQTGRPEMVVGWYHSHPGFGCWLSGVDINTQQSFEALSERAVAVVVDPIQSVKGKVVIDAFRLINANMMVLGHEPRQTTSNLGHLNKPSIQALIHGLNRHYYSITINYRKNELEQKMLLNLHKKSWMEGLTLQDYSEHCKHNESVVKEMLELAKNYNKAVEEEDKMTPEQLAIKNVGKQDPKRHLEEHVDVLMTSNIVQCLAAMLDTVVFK
Outline: as §1

Measured: log2 ratio of Biotin-Ahx-Ub-VS probe labelling

CN1c2ccccc2C(NC(=O)CCl)CS1(=O)=O (stereo not given)
inactive: USP42 -0.0975 | USP46 0.0351 | USP47 -0.132 | USP48 -0.464 | USP5 0.146 | USP54 0.66 | USP7 -0.369 | USP8 -0.341 | USP9X -0.252 | UniProt O00487 -0.206
